Source: PubChem BioAssay (National Center for Advancing Translational Sciences (NCATS))
Shown are actives, neighbours in structure and some others; about 7.2% of the full set was active somewhere.
LASV entry inh – Lassa virus entry inhibition; Lassa virus pseudotype entry inhibition, cell reporter; Potency, µM (series often up to 37.9 µM), without a hit: at the highest dose activity change, negative = inhibition, most hits filed as inhibitors; 300,000 compounds, 1.2% hits; AID 540256; calls by dose curve; tested in HEK293 cells; further: nearly all actives have a fitted effect of over 50% in size
RE007 growth inh – less growth of the S. pombe RE007 Vpr strain; 360,000 compounds, 0.21% hits; Potency, µM (series often up to 92.2 µM), inactives show at the highest dose activity change, negative = less growth, hits mostly inhibitors; S. pombe RE007 Vpr strain, BacTiter-Glo ATP luminescence, 24 h; active means well fitted falling curve with a large enough effect; inconclusive means small, poorly fitted or top-dose-only effect; inactive means no such curve, though single readings can be large or run the other way; further: nearly all actives have a fitted effect of over 50% in size
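Fission yeast RE007 carrying one integrated HIV-1 vpr copy, seeded at OD 0.01 in PMG+AL medium with 23 nL pinned compound. Grown 24 h at 30 degrees; viability read by BacTiter-Glo luminescence after 5 min.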
HCV inh – blocks hepatitis C virus. Huh7.5.1 HCVcc-Cre infection, luciferase reporter, 44 h. Potency, µM (highest dose often 41.8 µM), inactives show at the top dose activity change, negative = inhibition, actives largely listed as inhibitors. 340,000 compounds, 3.4% hits. AID 651820
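Cells (1,000/well) were plated 4 h before compound, then infected with HCVcc-Cre virus (~0.5 moi). After 44 h further culture, infection was read as luciferase luminescence following a 15 min substrate incubation at room temperature.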
Marburg entry inh – Marburg virus entry inhibition | Marburg virus pseudotyped entry inhibition, cell reporter | Potency, µM (doses to about 37.8 µM), for inactives: at the top dose activity change, negative = inhibition, hits mostly inhibitors | 300,000 compounds, 1.8% hits | AID 540276; calls by dose curve; tested in HEK293 cells
FMDV antiviral – blocks foot and mouth disease virus. FMDV antiviral cell-based qHTS. Potency, µM (series often up to 57.9 µM), inactives show at the highest dose activity change, negative = inhibition, hits mostly inhibitors. 410,000 compounds, 1.2% hits; calls by dose curve; tested in HEK293T cells; further: read-out not given here; nearly all actives have a fitted effect of over 45% in size
Sm TGR block – S. mansoni TGR enzyme inhibition. purified TGR, DTNB reduction, TNB absorbance 405 nm. Potency, µM (top dose mostly 114 µM), for inactives: at the top dose activity change, negative = inhibition, actives largely listed as inhibitors. 360,000 compounds, 3% hits; further: nearly all actives have a fitted effect of over 60% in size
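Kinetic colorimetric format: TGR-catalysed, NADPH-driven DTNB reduction monitored via TNB absorbance. Enzyme dispensed at 20 nM; compound exposure 15 min at room temperature before reaction start.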
Active calls of the source: *; ? = inconclusive; nt = not tested or not shown; ! = repeats disagree; [ ] = another dose, or the depositor's remark. Unless noted, the call rests on the fitted dose curve; in most records, active means well fitted curve in the direction sought with a large enough effect; inconclusive means small, poorly fitted or top-dose-only effect, or another doubt; inactive means no such curve, though single readings can be large; an effect the other way counts as inactive or inconclusive. On the % scale 0 is the no-effect control and ±100 the full control effect; potency means the concentration at half of the fitted maximal effect.

SMILES	LASV entry inh	RE007 growth inh	HCV inh	Marburg entry inh	FMDV antiviral	Sm TGR block
CCN(CC)S(=O)(=O)c1ccc(C)c(NC(=S)N2CCN(c3ccccn3)CC2)c1	10µM*	0%	22µM*	?	-15%	-3%
CCNc1nn2ccccc2c1/C=C(\C#N)C(=O)OCC	nt	nt	10µM*	nt	-17%	13%
COc1ccccc1-n1c(SCC(=O)c2ccc(O)cc2O)nc2cc([N+](=O)[O-])ccc21	4%	6%	13%	2.2µM*	?	-5%
O=C(N/N=C/c1ccc([N+](=O)[O-])o1)C(O)c1ccccc1 (centres undefined)	nt	5%	?	nt	-4%	45µM*
COc1ccc(NCc2nnc(SCC(=O)NCc3ccccc3)n2-c2ccccc2OC)cc1	-4%	0%	?	?	-16%	0%
C=CCSc1nc(N)c(C(=O)Nc2ccccc2)cc1C#N	1%	-4%	3.5µM*	?	?	0%
CCn1c(=O)c(CCC(=O)NCC2CCCO2)c(C)c2c(C)nn(-c3ccccc3)c21 (centres undefined)	nt	2%	13µM*	nt	?	8%
CCN(CC)S(=O)(=O)c1ccc2c(c1)nc(CN(C)C(=O)Nc1cccc(Cl)c1)n2C	?	nt	nt	nt	-25%	3%
CN(C)c1ccc(C(=O)N2CCCC(CCC(=O)N3CCN(c4ccccn4)CC3)C2)cc1 (centres undefined)	-9%	-2%	?	-20%	?	-8%
O=C(CSc1oc(-c2cccs2)nc1S(=O)(=O)c1ccccc1)Nc1ccc(F)cc1	10%[46.1 µM]	nt	nt	20%[46.1 µM]	21%	6%
O=C(Nc1c2c(nn1-c1ccc(Cl)cc1)CS(=O)(=O)C2)c1cccc(F)c1	8%[46.1 µM]	nt	nt	nt	0%	-6%
COCCn1nnnc1C(c1cc2cc(C)ccc2[nH]c1=O)N1CCCCCC1 (centres undefined)	-22%	2%	19%	9%	10%	?
COCCn1nnnc1C(c1cccs1)N1CCN(c2cc(C)ccc2C)CC1 (centres undefined)	?	6%	5%	16µM*!	nt	2%
CCN(CCO)c1nc(SC)nc2c1sc1nc(-c3ccco3)c3c(c12)CCC3	2%	-21%	14%	10%	?	3.5µM*
CCC(C)(C)n1nnnc1CN1CCc2ccccc21	-18%	3%	-7%	3%	-16%	7.1µM*
Cn1c(-c2ccncc2)nc2cc(C(=O)N[C@H]3CCCCNC3=O)cc(NC(=O)C3CCC3)c21	nt	nt	nt	nt	-18%	nt
CN(C)CCN(Cc1ccco1)S(=O)(=O)c1cc2c(cc1Cl)NC(=O)CO2	-2%[46.1 µM]	nt	nt	nt	4%	3%
Cc1ccc(S(=O)(=O)c2nc(S(C)(=O)=O)sc2N2CCC(C(N)=O)CC2)cc1	16%[46.1 µM]	3%	3%	8%[46.1 µM]	9%	?
O=C(NCCC1CCCCN1S(=O)(=O)c1cccs1)C(=O)Nc1ccccc1F (centres undefined)	24%	1%	8.9µM*	?	-6%	1%
O=C(NC1CC2CCCC(C1)N2S(=O)(=O)c1ccccc1)c1ccccc1 (centres undefined)	-27%	30%	-18%	?	?	8%
NC(=O)C1CCN(C(=S)c2cccs2)CC1	6%	5%	3%	13%	-5%	5%
COc1ccc(CCNC(=S)NCCc2ccc(OC)c(OC)c2)cc1OC	?	-16%	?	?	?	12%
CC[n+]1ccccc1/C=C/c1ccc(N(C)C)cc1	nt	-23%	4.5µM*	nt	?	2%
COc1ccc(-c2nc(CSCC(=O)N3CCN(c4ccc(F)cc4)CC3)c(C)o2)cc1	-27%[46.1 µM]	nt	nt	?	13µM*	0%
Cn1c(=S)c2[nH]c(SCCN)nc2n(C)c1=O	25%	-19%	-9%	0%	-7%	nt
SMILES	LASV entry inh	RE007 growth inh	HCV inh	Marburg entry inh	FMDV antiviral	Sm TGR block
Cc1ccc2nc(SCC(=O)c3ccccc3)nc(=O)n2c1	10µM*	9%	2%	?	-2%	0%
CCOc1ccc(NC(=O)c2ccc3c(=O)n(-c4ccc(OC)cc4OC)c(=S)[nH]c3c2)cc1	nt	nt	nt	nt	nt	-1%
O=C(CC1Oc2ccccc2NC1=O)NC1CCCC1 (centres undefined)	nt	-3%	7%	nt	-19%	3%
CN(CC1CCOCC1)C(=O)CC1C(=O)NCCN1Cc1cccc(C(F)(F)F)c1 (centres undefined)	nt	-7%	11%	nt	13%	45µM*
O=C(c1cccc(F)c1)N1CCC2(CC1)CCN(c1cccc(-c3ccccc3)c1)CC2	nt	nt	nt	nt	-16%	nt
O=C(COCc1cc(-c2cccs2)on1)Nc1ccc(OC(F)(F)F)cc1	1%[46.1 µM]	nt	nt	nt	-20%	5%
Cc1nc2c(-c3ccc(F)cc3)c(C)nn2c(C)c1CCC(=O)Nc1ccccc1	nt	-4%	?	nt	?	-9%
COc1ccc(C(=O)Nc2ccc(Nc3ccccc3)cc2)cc1OC	nt	-7%	-25%	nt	-7%	-10%
CN(C)CCCNc1nc2sc3c(c2c(=O)n1CCc1ccccc1)CCCCC3	?	31%	?	7.1µM*	-7%	0%
COc1cc(C(=O)N/N=C/c2ccc(OC)c(CN3CCN(c4ccc(F)cc4)CC3)c2)ccc1O	-23%	-8%	25µM*	?	?	3%
COc1ccc(C(C(=O)Nc2ccc3c(c2)OCCO3)n2c(=O)c(-c3ccco3)nc3ccccc32)cc1 (centres undefined)	nt	-6%	nt	nt	26%	nt
Cc1cccc(CNC(=O)c2c3n(c(C)cc2=O)-c2ccccc2SC(c2sccc2C)C3)n1 (centres undefined)	nt	nt	nt	nt	0%	nt
COc1ccc(-c2nc(SCC(=O)N3CCC(C)CC3)n[nH]2)cc1	3.2µM*	nt	nt	nt	-3%	18%
Cc1ccc(NC(=O)CN(C)C(=O)c2cc(-c3ccco3)nc3ccccc23)cc1	-20%	-17%	?	-16%[46.1 µM]	0%	6.3µM*
CSc1nc(-c2ccc(Cl)cc2)nc(N)c1C#N	1%	-4%	11%	-1%[46.1 µM]	0%	-2%
Cc1ccc(S(=O)(=O)Cc2ccc(C(=O)N3CCN(Cc4ccccc4)CC3)o2)cc1	nt	nt	16%	3%	nt	35µM*
CCOC(=O)C1=C(CC)OC(N)=C(C#N)C1c1ccc(NC(C)=O)cc1 (centres undefined)	8%	6%	15%	-7%	0%	11µM*
COc1ccc(/C=C/C(=O)c2ccccc2)cc1Cn1nnc2ccccc21	-22%	-3%	3.5µM*	?	?	-8%
Cc1cccc(S(=O)(=O)N2CN(Cc3ccco3)c3nc4ccccc4nc32)c1	-11%	-23%	-8%	-14%	17%	18µM*
